Assay outcomes as filed in PubChem.
D2 antagonist = antagonizes the human D2 dopamine receptor. P14416. HEK293 TREx D2 cells, calcium flux, dopamine EC80. inhibition, % at 10 µM. 2% of 340,000 active. AID 485344; in the data active = inhibition above about 30%; inactive = below that, where a call was filed; note: 0% is about no effect
Target sequence (P14416 whole entry, looked up): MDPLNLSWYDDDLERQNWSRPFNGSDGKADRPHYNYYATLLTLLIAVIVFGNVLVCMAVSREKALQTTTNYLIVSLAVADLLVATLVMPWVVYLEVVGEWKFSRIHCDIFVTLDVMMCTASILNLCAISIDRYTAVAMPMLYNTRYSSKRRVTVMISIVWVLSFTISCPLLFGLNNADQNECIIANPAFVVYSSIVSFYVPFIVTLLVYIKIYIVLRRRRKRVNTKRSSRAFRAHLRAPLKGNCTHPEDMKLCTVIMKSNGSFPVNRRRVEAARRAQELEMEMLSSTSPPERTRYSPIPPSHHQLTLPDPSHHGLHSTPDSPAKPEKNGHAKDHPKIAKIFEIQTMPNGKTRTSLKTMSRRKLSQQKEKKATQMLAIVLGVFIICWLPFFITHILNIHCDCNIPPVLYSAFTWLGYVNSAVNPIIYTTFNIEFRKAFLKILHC
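Compounds are added to dye-loaded, induced HEK293 T-REx cells coupled to calcium release via D2; after a 3 min kinetic read an EC80 dopamine stimulus is given and fluorescence is recorded for 3 more min.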
D2 ag-1 = agonists of human D2 dopamine receptor (beta-arrestin); activation, % (test concentration not listed); P14416; 0.084% of 360,000 active; AID 624465; DiscoveRx PathHunter D2 beta-arrestin, luminescence, 90 min; 100% = 57 uM dopamine signal; in the data active = activation above about 40%; inconclusive = between about 15% and that limit
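DiscoveRx PathHunter D2 beta-arrestin cells (2,100/well) attached overnight, then compound-stimulated 90 min at 37 C in HBSS/10 mM HEPES/0.1% Tween-20 buffer; beta-galactosidase complementation read by luminescence after 1 h at ambient temperature. Dopamine 57 uM final (EC100) as control.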
D2 ag-2 = agonists of human D2 dopamine receptor; P14416; HEK293 T-REx D2 cells, calcium flux agonist mode; activation, % at 2 µM; 0.53% of 340,000 active;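 active = activation over 3 SD above normal in the single-dose calcium agonist read, cut at about 30% in these data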; note: 0% is about no effect
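HEK293 Trex D2 cells, tetracycline-induced, o/n 30 C 5% CO2; no-wash Ca dye, RT 30–90 min; 10-cycle baseline, 23 nl cpd added, kinetic Ca read 180 s; agonist hits = positive Ca response.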
D2 PAM-1 = positively modulates the human D2 dopamine receptor allosterically; P14416; HEK293 T-REx D2, calcium flux, EC20 dopamine potentiation; potentiation, % at 10 µM; 0.34% of 340,000 active; AID 485347;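 active = potentiation over 3 SD above the plate norm, cut at about 30% in these data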; note: 0% is about no effect
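Potentiation of an EC20 dopamine calcium response measured kinetically over 180 s, after a preceding 180 s compound-only read flagging agonists. Cells: inducible Hek293 Trex D2 line, 4000/well, cultured overnight at 30 C before dye loading.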
D2 PAM-2 = positive allosteric modulators of human D2 dopamine receptor. AID 624464. DiscoveRx D2 beta-arrestin cells, luminescence, 90 min; 100% = 57 uM dopamine signal. 0.23% of 360,000 active. potentiation, % (concentration not given with the values). P14416; in the data active = potentiation above about 50%; inconclusive = mostly about 30% to 49%
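PathHunter beta-arrestin assay in DiscoveRx D2 cells. Compounds were added with an EC20 of dopamine (50 nM final) for 90 min at 37 deg C. Luminescence was read 1 h after detection reagent, with 57 uM dopamine as the EC100 control.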
Numbers without * were called inactive; u = inconclusive; x = not tested or not shown. This is a sample that favours compounds with a hit; in the whole collection about 2.4% have one here.

SMILES | D2 antagonist | D2 ag-1 | D2 ag-2 | D2 PAM-1 | D2 PAM-2
COc1ccc(-c2cc(C(F)(F)F)nc(N3CCCCCC3)n2)cc1 | 24 | -5 | 1 | -3 | -9
CCCC(=NCCc1c(C)[nH]c2ccccc12)C1=C(O)CC(c2ccccc2)CC1=O (centres undefined) | -7 | -8 | 25 | -6 | -7
CCOC(=O)c1oc2cccc(OC(C)=O)c2c1C | 37* | -6 | 1 | -7 | 3
CCN1CCN(c2c(S(=O)(=O)c3ccc(C)c(C)c3)cnc3ccc(F)cc23)CC1 | 37* | -5 | -1 | -21 | -12
CN1CCN(C2=Cc3ccccc3Sc3cc(F)c(F)cc32)CC1 | -24 | -4 | -2 | 0 | -43
O=C(Cn1nnc(-c2ccccc2NC(=O)c2ccccc2F)n1)NCc1ccco1 | 33* | 0 | 1 | 0 | 9
CCOc1cccc2sc(Cl)nc12 | 8 | -1 | 0 | 1 | -8
O=C1C=C(c2ccc3ncccc3c2)C[C@@H](c2ccc(Cl)cc2)C1 | -8 | -2 | 1 | 17 | -3
COC(=O)C1=C(C)NC2=C(C(=O)CC(C)(C)C2)C1c1ccccn1 (centres undefined) | -7 | 0 | 1 | 33* | 3
COc1ccc(CN2CCc3ccccc3C2)c(OC)c1 | 24 | -2 | -2 | -22 | -23
COc1ccccc1CCN1CCCC(CN(C)C(=O)c2ccoc2)C1 (centres undefined) | 42* | -2 | 0 | -11 | -27
COc1ccc(NC(=O)c2cc(S(=O)(=O)N3CCCC3)oc2C)cc1 | -14 | -4 | -2 | 31* | -15
COc1ccccc1NC(=O)Nc1nc(CC(=O)Nc2cccc(F)c2)cs1 | -20 | 7 | -1 | 19 | -13
Cc1ccc2nc(SCC(=O)N3CCCCCC3)nc(=O)n2c1 | 1 | 0 | 1 | -9 | -4
O=C(COC(=O)c1ccc([N+](=O)[O-])o1)NC1CCS(=O)(=O)C1 (centres undefined) | 33* | 6 | 0 | 8 | u
CCOC(=O)c1sc(NC(=O)c2cc3nc(-c4ccccc4)cc(C(F)(F)F)n3n2)c(C(=O)OCC)c1C | x | x | 1 | 0 | x
Cc1c2cnn(CC(=O)NCc3ccc(F)cc3)c(=O)c2c(C)n1Cc1cccc(Cl)c1 | x | x | 0 | 3 | x
CC(C)(C)C(=O)NC(=S)NNC(=O)c1ccc(Cl)cc1Cl | 91* | -5 | 116* | -37 | -9
COc1cccc(Cn2cnc3c2c(=O)n(C)c(=O)n3C)c1 | x | x | -1 | 0 | x
Cc1nc2ccc(NC(=O)c3cc([N+](=O)[O-])cc([N+](=O)[O-])c3Cl)cc2s1 | -13 | 12 | 0 | -3 | 63*
CC1(C(=O)OCC(=O)NC(=O)NCc2ccccc2)CC1(Cl)Cl (centres undefined) | 31* | -2 | 1 | 6 | 0
O=C(Nc1nc2cc3c(cc2s1)OCCO3)c1ccc([N+](=O)[O-])o1 | 37* | 1 | 1 | 11 | 7
N#CCC1c2ccccc2CCN1C(=O)Nc1ccc(C(F)(F)F)cc1 (centres undefined) | 65* | 0 | 0 | -25 | -16
CCN(CC)S(=O)(=O)c1ccc(NC=C(C#N)C#N)cc1 | 74* | 3 | 0 | -2 | -2
O=C1C2CCCCN2C(=O)N1CCCCN1CCN(c2ccc(F)cc2)CC1 (centres undefined) | 11 | -5 | 0 | -24 | -4
SMILES | D2 antagonist | D2 ag-1 | D2 ag-2 | D2 PAM-1 | D2 PAM-2
CCOc1ccc(N2C(=O)c3[nH]nc(-c4ccc(OC)cc4)c3C2c2cccs2)cc1 (centres undefined) | x | x | x | 19 | x
Cc1cc(O)c(-c2ccnc3cc(-c4ccccc4)nn23)cc1Cl | x | x | -1 | 17 | x
COc1ccc(-n2nc(C(=O)N(C)C)nc2-c2ccccc2)cc1 | 31* | 9 | 0 | 9 | 0
CC(=O)NC1CC2CCCC(C1)N2Cc1ccc(C)cc1 (centres undefined) | 54* | -4 | 0 | -26 | -67
Cc1ccc(OCCCC(=O)Nc2nc3ccccc3[nH]2)cc1 | -12 | 5 | 0 | 11 | 8
O=C(c1cccc(C(F)(F)F)c1)C1CCCN(C(=O)Cn2cncn2)C1 (centres undefined) | -4 | -8 | 0 | -5 | -11
COc1ccc(CCNC(=O)CCN2C(=O)C3CC=CCC3C2=O)cc1OC (centres undefined) | 64* | -3 | 1 | 2 | -6
O=C(CSc1nnc(NC(=O)c2ccccc2F)s1)Nc1ccccc1F | 36* | 0 | 0 | -9 | 5
CCC12CCCN3CCc4c(n(c5ccccc45)C(O)(C(=O)OC)C1)C32 (centres undefined) | 51* | 5 | 0 | -30 | -6
CCS(=O)(=O)c1ccccc1C(=O)NC1CCCc2ccccc21 (centres undefined) | 12 | 3 | -2 | 7 | -5
COc1cccc(C(=O)Nc2ccc3nc(SCC(=O)N4CCOCC4)sc3c2)c1 | x | x | 0 | 5 | x
C/C=C(/C)C(=O)OC1CC(C)(C)C[C@H]2C3=CC[C@@H]4[C@@]5(C)CCC(O[C@@H]6O[C@@H](C(=O)O)[C@@H](O)C(O[C@@H]7OC[C@H](O)[C@@H](O)[C@@H]7O[C@@H]7OC(CO)C(O)[C@@H](O)[C@@H]7O)C6O[C@@H]6OC(CO)C(O)C(O)C6O)[C@@](C)(CO)[C@@H]5CC[C@]4(C)[C@]3(C)CC(O)[C@@]12CO (some centres undefined) | x | 13 | x | x | -21
O=C(C1CCCO1)N1CCN(C(=S)Nc2ccc(F)cc2)CC1 (centres undefined) | 41* | 2 | 1 | 1 | -4
CCOc1ccc(-c2nnc(SCC(=O)NCc3ccc(Cl)cc3)o2)cc1 | x | x | -2 | 0 | x
CCN(c1cc(C)cc(C)c1)S(=O)(=O)c1nnc(NC(=O)C2CCCCC2)s1 | x | x | -1 | -10 | x
CCN(CC)S(=O)(=O)c1ccc2c(c1)N(CC(=O)Nc1ccc(C)cc1C)C(=O)C1CCCN21 (centres undefined) | x | x | 0 | x | x
CCN(CC)CCOC(=O)c1ccc(NC(=O)c2cc3cccc(OC)c3oc2=O)cc1 | x | x | 0 | -1 | x
COC(=O)c1ccc(NC(=O)c2nn(C)c3c2CS(=O)(=O)c2ccccc2-3)cc1 | x | x | 2 | 5 | x
CCCOC(=O)c1cccc(NC(=O)COc2ccc([N+](=O)[O-])cc2)c1 | 33* | -3 | -1 | -22 | -20
Cc1ccc(-c2nn3c(=O)cc(CN4CCN(C(=O)c5ccc(C(C)(C)C)cc5)CC4)nc3s2)cc1 | x | x | 0 | -3 | x
Cc1ccc(S(=O)(=O)N(C)Cc2nc(-c3ccccn3)no2)cc1 | 23 | -3 | 0 | 0 | -1
COc1ccc(CNS(=O)(=O)c2cnc(N)nc2)c(OC)c1 | x | x | 1 | -11 | x
CCCN1Cc2cccc(C(=O)Nc3ccccc3F)c2C1=O | x | x | 0 | 19 | x
